In ChEMBL document CHEMBL3433997, “St. Jude Leishmania screening dataset” (2016):

Tests used:
Type in all cases: functional
[1] = target: Solute carrier family 2, facilitated glucose transporter member 1 (Homo sapiens) (UniProt P11166); test: ST_JUDE_LEISH: Cytotoxicity at 2uM final concentration against transgenic Leishmania Mexicana promastigotes LmGLUT1 that are glucose transport deficient and complemented with the human glucose transporter GLUT1. Activity is measured by DNA content using SYBR green in vitro
[2] = target: Hexose transporter 1 (Plasmodium falciparum) (UniProt O97467); test: ST_JUDE_LEISH: Cytotoxicity at 2uM final concentration against transgenic Leishmania Mexicana promastigotes LmPfHT that are glucose transport deficient and complemented with the Plasmodium falciparum hexose transporter. Activity is measured by DNA content using SYBR green in vitro
[3] = target: Glucose transporter (Leishmania mexicana) (UniProt O61059); test: ST_JUDE_LEISH: Cytotoxicity at 2uM final concentration against transgenic Leishmania Mexicana promastigotes LmGT2 that are glucose transport deficient and complemented with the L. Mexicana glucose transporter 2. Activity is measured by DNA content using SYBR green in vitro

Solute carrier family 2, facilitated glucose transporter member 1 (Homo sapiens), sequence (P11166 whole entry): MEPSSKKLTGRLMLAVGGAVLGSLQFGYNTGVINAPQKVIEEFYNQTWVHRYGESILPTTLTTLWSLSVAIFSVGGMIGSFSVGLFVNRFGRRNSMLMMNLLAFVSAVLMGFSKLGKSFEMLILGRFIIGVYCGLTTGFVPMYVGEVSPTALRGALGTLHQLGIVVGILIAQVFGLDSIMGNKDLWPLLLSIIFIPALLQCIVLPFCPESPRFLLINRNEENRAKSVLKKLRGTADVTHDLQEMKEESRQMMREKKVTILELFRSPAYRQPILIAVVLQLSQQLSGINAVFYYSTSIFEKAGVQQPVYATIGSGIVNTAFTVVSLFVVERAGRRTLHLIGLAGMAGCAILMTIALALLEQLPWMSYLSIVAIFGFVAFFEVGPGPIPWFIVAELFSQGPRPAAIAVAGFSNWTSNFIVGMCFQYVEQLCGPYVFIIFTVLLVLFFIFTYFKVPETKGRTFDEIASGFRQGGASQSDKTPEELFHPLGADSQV

Row | SMILES | inhibition [1] | inhibition [2] | inhibition [3]
1 | N#Cc1ccc2c(c1)CN(CCC1CCC(NC(=O)c3cc4cnccc4[nH]3)CC1)CC2 (stereo unspecified) | 5.36% | 3.42% | 3.7%
2 | CN(C)CCN(C)Cc1ccc(-c2cccc(NC(=O)c3ccc(Cl)cc3)c2)cc1 | 4.75% | 2.96% | 1.03%
3 | Nc1ncc(-c2ccc3[nH]ccc3c2)c2ccc(-c3ccncc3)cc12 | 10% | 10.2% | 9.5%
4 | Cc1cc(N[C@@H](Cc2ccccc2)C(=O)NC2CCCC2)nc(Nc2ccccc2)n1 | 7.17% | 7.28% | 2%
5 | CCOc1cc(Cc2cnc(N)nc2N)cc(OCC)c1O | 1.1% | 1.86% | -1.21%
6 | CC(C)CNCc1cccc(-c2cccc(CNCCCN3CCN(C)CC3)c2)c1 | 2.03% | 0.17% | 4.44%
7 | Fc1ccc2[nH]c(-c3ccc(-c4ccc(CN5CCCCC5)cc4)cc3)nc2c1 | 8.66% | 7.06% | 5.34%
8 | CC(=O)Nc1nc(C(=O)Nc2ccc(-c3cccc(-c4nc5cc(C(F)(F)F)ccc5[nH]4)c3)cc2)cs1 | 0.32% | 2.2% | 0.81%
9 | COc1ccccc1CCNc1nc(C)cc(N[C@@H](CC(C)C)C(=O)NCCc2ccccc2)n1 | 2.53% | 5.72% | 2.57%
10 | CCCC(=O)Nc1ccc(OCCN(Cc2ccccc2OC(F)(F)F)c2ccc(C(F)(F)F)c(C#N)c2)cc1 | 3.46% | 1.7% | 2.31%
11 | CN(C)c1ccc(-c2ccc(C(=O)NC3CCN(Cc4ccccc4)CC3)s2)cc1 | 1.65% | 0.56% | 1.83%
12 | Cc1cc(N2CCCC2)nc(Nc2ccc(NC(=O)c3ccco3)cc2)n1 | 0.47% | 3.07% | -0.1%
